Measurements as given in article PMC5540273 (PLoS ONE, 2017).

Tests used:
Details in all cases: concentration: 1 μM, replicates: in singlicate; n = 1
NIM1 = system: T1, NIM1
T1 construct: gene MGC42105

NLK = system: NLK
OSR1 = system: T2, OSR1
T2 construct: gene OXSR1

PAK1 = system: PAK1
PAK2 = system: PAK2
PAK3 = system: PAK3
PAK4 = system: PAK4
PAK6 = system: PAK6
PAK7 = system: PAK7
PCTK1 = system: T3, PCTK1
T3 construct: gene CDK16

PCTK2 = system: T4, PCTK2
T4 construct: gene CDK17

PCTK3 = system: T5, PCTK3
T5 construct: gene CDK18

PDGFRA = system: PDGFRA
PDGFRB = system: PDGFRB
PDPK1 = system: PDPK1
PFTAIRE2 = system: PFTAIRE2
PFTK1 = system: T6, PFTK1
T6 construct: gene CDK14

PHKG1 = system: PHKG1
PHKG2 = system: PHKG2
PIK3C2B = system: PIK3C2B
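Further: KINOMEscan kinase panel screen.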

Row | Compound | %Inh (NIM1) | %Inh (NLK) | %Inh (OSR1) | %Inh (PAK1) | %Inh (PAK2) | %Inh (PAK3) | %Inh (PAK4) | %Inh (PAK6) | %Inh (PAK7) | %Inh (PCTK1) | %Inh (PCTK2) | %Inh (PCTK3) | %Inh (PDGFRA) | %Inh (PDGFRB) | %Inh (PDPK1) | %Inh (PFTAIRE2) | %Inh (PFTK1) | %Inh (PHKG1) | %Inh (PHKG2) | %Inh (PIK3C2B)
1 | Nc1ncc(-c2ccc3nccc(-c4ccncc4)c3c2)cc1S(=O)(=O)N1CCCCC1 [GSK1693850] | 0% | 13% | 5% | 18% | 8% | 14% | 0% | 0% | 18% | 0% | 26% | 0% | 0% | 22% | 0% | 48% | 47% | 0% | 14% | 100%
2 | Cc1ccc(O)cc1Nc1ccnc2ccc(C(C)(C)C)cc12 [GW856805] | 52% | 1% | 30% | 23% | 50% | 0% | 17% | 34% | 2% | 12% | 14% | 5% | 64% | 62% | 52% | 12% | 21% | 24% | 0% | 23%
3 | N#Cc1cnc2cc(-c3cnc(CNCCN4CCOCC4)s3)ccc2c1Nc1ccc(Oc2ccccc2)cc1 [GW664114] | 12% | 0% | 0% | 10% | 0% | 21% | 0% | 10% | 2% | 28% | 11% | 18% | 0% | 24% | 0% | 22% | 18% | 0% | 0% | 0%
4 | COc1cccc2c(-c3ccncc3)c(-c3ccc(F)cc3)nn12 [GW468513] | 14% | 86% | 7% | 0% | 10% | 61% | 0% | 0% | 0% | 0% | 11% | 0% | 0% | 21% | 10% | 5% | 0% | 18% | 0% | 0%
